PubChem BioAssay AID2642 (Johns Hopkins Ion Channel Center, 2010)
In all, about 310,000 compounds went through this assay and about 3,900 (1.3%) were called active.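 How the source made its calls: active means compounds whose thallium flux B-score, printed positive for inhibition, exceeds three library SD while starting fluorescence stays within three; inactive means the rest.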 Many of the other results were omitted from the sample, so actives are more common in it than they were.

These compounds were tested against Potassium voltage-gated channel subfamily KQT member 1 (Homo sapiens) (UniProt P51787) (assay: KCNQ1 potassium current blockers – cell-based, thallium flux, high-throughput, primary screen (AID 2642;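 further: channel opened by potassium depolarization with thallium stimulus after 20 min compound exposure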)). Conditions: CHO-K1 KCNQ1, FluxOR thallium flux fluorescence, at 10 µM; stronger effect = higher value.
Potassium voltage-gated channel subfamily KQT member 1 (Homo sapiens), sequence (P51787 whole entry, looked up): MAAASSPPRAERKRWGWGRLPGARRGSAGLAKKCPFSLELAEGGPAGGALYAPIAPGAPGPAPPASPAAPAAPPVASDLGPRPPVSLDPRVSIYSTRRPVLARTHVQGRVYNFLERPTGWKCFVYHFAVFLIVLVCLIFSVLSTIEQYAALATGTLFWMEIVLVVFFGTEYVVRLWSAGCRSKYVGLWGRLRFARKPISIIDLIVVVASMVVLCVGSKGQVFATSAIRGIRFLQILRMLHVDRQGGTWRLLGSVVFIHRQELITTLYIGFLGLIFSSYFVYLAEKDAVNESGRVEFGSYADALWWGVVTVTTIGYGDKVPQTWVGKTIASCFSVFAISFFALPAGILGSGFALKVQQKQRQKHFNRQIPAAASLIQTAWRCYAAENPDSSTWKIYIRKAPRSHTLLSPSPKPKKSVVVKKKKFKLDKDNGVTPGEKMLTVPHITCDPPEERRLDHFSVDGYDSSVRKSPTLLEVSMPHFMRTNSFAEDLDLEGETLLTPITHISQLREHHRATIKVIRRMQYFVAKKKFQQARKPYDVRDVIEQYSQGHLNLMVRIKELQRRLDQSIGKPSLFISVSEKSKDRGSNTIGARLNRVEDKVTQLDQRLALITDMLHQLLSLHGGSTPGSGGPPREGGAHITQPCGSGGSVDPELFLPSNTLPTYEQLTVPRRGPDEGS

Compound	B-score
O=C(c1ccc2c(c1)N(Cc1ccc(F)cc1)C(=O)c1ccccc1S2(=O)=O)N1CCN(c2ccccn2)CC1	inactive
Cc1nc(N2CCN(c3ccccn3)CC2)c2c(C)c(C(=O)Nc3ccc(F)c(Cl)c3)sc2n1	13 (active)
Fc1cc(Br)ccc1NC(=S)Nc1cccnc1	7 (active)
COc1ccc(CCNS(=O)(=O)c2cccc([N+](=O)[O-])c2)cc1	inactive
COc1ccc(CC(=O)N/N=C/c2cc([N+](=O)[O-])cc(Br)c2O)cc1	inactive
O=C(Nc1ccc2c(c1)OCCO2)C(c1ccc(F)cc1)N1CCCCC1 (stereo not drawn)	inactive
O=C(Nc1ccc(F)cc1)c1cccnc1N1CCOCC1	10 (active)
COc1ccc(-c2oc3ncn(Cc4ccco4)c(=N)c3c2-c2ccc(OC)cc2)cc1	9 (active)
CCC(C)[C@H](NC(=O)N1c2ccccc2NC(=O)[C@@H]1C(C)C)C(=O)N[C@@H](Cc1ccccc1)C(=O)O (stereo partly drawn)	inactive
Cc1cc(C(=O)CCC(=O)NNC(=O)c2ccccc2O)c(C)s1	6 (active)
CC1Cc2ccccc2N1C(=O)c1cc2sccc2n1Cc1ccccc1 (stereo not drawn)	6 (active)
CCN1CC=C2C(C#N)=C(N)C(C#N)(C#N)[C@H](c3ccoc3)[C@H]2C1	inactive
Cc1ccc(S(=O)(=O)Nc2ccc3ncccc3c2)cc1	6 (active)
O=C1CCN(Cc2ccccc2)CCN1[C@H](CSc1ccccc1)c1ccccc1	inactive
CCC/C=C(\CCC)C(NC(=O)Cc1ccccc1)c1ccc(C(=O)OC)cc1 (stereo not drawn)	inactive
CC(C)(C)NS(=O)(=O)CC12CCC(CC1=O)C2(C)C (stereo not drawn)	inactive
Cc1cccc(NC(=S)Nc2ccc(Cl)c(Cl)c2)c1	7 (active)
OCC1(Cc2ccccc2C(F)(F)F)CCN(Cc2cccc3cnccc23)CC1	inactive
Clc1cccc(-c2nc(NCC3CCCO3)c3ccccc3n2)c1 (stereo not drawn)	6 (active)
Cc1ccccc1-n1cc(CNC(=O)C2CCC(=O)N(C3CC3)C2)cn1 (stereo not drawn)	inactive
COc1ccc(/C=C2/SC(=O)N(CCCCCC(=O)Nc3ccccc3C(=O)O)C2=S)cc1	6 (active)
COc1ccccc1C1SCCN1C(=O)c1ccc([N+](=O)[O-])cc1 (stereo not drawn)	inactive

Compound	B-score
COc1ccc(S(=O)(=O)N2CCCCCC2)cc1C(=O)OCC(=O)Nc1cc(C)on1	inactive
S=C(Nc1cccc(Cl)c1)Nc1ccc2cn[nH]c2c1	inactive
CCOC(=O)C1CCc2nc3ccccc3c(=O)n21 (stereo not drawn)	inactive
Cc1ccc(NC2=C(Cl)C(=O)OC2OC(=O)c2ccccc2C)cc1 (stereo not drawn)	inactive
O=C(NC(=S)Nc1ccccc1C(=O)O)c1ccc(-c2ccc(Br)cc2)o1	7 (active)
CCN(CC)CCn1cnc2c1c(=O)[nH]c(=O)n2Cc1ccccc1	inactive
CCOc1ccc2ccccc2c1/C=N/NC(=O)c1c(C)cc(C)[nH]c1=O	inactive
CCCCN1C(=O)c2ccc(C(=O)Nc3ccc(S(=O)(=O)N(C)C)cc3)cc2C1=O	inactive
CCOc1ccc2nc(NC(=O)c3cc([N+](=O)[O-])ccc3N3CCOCC3)sc2c1	inactive
COc1cc(NC(=S)NCc2ccco2)c(OC)cc1Cl	inactive
O=C(CC(NCCN1CCOCC1)C(=O)O)Nc1cccc(Cl)c1 (stereo not drawn)	inactive
COc1ccc(S(=O)(=O)N(CC(=O)N/N=C/c2ccc(C(=O)O)cc2)Cc2ccccc2)cc1OC	inactive
COc1ccc(/C=N/n2c(C)cc(C)cc2=O)cc1	inactive
O=C(NCCN1CCOCC1)c1ccc2c(c1)N(Cc1ccc(Cl)cc1)CCS2	inactive
CCOc1cc(NC(=S)NCCCN(C)C)c(OCC)cc1NC(=O)C1CC1	inactive
Cn1nccc1C(=O)NC1CCCc2c1cnn2-c1ccccc1F (stereo not drawn)	6 (active)
COc1cccc(N(CC(=O)NC2CCCC2)C(=O)Cn2nnc(-c3ccc(C)o3)n2)c1	inactive
CCOC(=O)c1nc(C)n(-c2ccc(Cl)cc2Cl)n1	inactive
CCCCOc1ccc(C(=O)NN2CCN(C)CC2)cc1	inactive
CC(NC(=O)COC(=O)C1CCN(S(=O)(=O)c2ccccc2C(F)(F)F)CC1)c1ccccc1 (stereo not drawn)	inactive
CCOC(=O)/C(C#N)=C/c1ccc(N2CCN(Cc3ccccc3)CC2)cc1	inactive
N#Cc1ccc(CSc2ncccn2)cc1	inactive

Compound	B-score
Cc1cccc(NC(=O)CSCC(=O)Nc2nnc(C3CC3)s2)c1	inactive
Cc1cccc(N2CCN(C(c3ccc(N(C)C)cc3)c3nnnn3C(C)(C)C)CC2)c1C (stereo not drawn)	inactive
Cc1nnc2n1N=C(c1ccc3c(c1)NC(=O)CO3)CS2	inactive
N#Cc1c(-c2ccccc2)nc(SCc2cccc(C(F)(F)F)c2)[nH]c1=O	8 (active)
CCCNC(=O)c1ccc(N2CCC3(CC2)CC(c2ccc(Cl)cc2)=NO3)c([N+](=O)[O-])c1	inactive
O=C(COC(=O)c1cc2c(s1)CCCC2)NCc1ccccc1Cl	inactive
Oc1ccccc1C1=NN(c2ccccc2)C(c2ccccc2)C1 (stereo not drawn)	7 (active)
COc1cc(OC)c(OC)cc1/C=N/Nc1ncnc2c1[nH]c1ccc(C)cc12	inactive
COc1c(C)cc(C(=O)C2CCCN(S(=O)(=O)c3c(C)noc3C)C2)cc1C (stereo not drawn)	inactive
CC(C)/C=N/NC(=O)c1cc(Br)ccc1O	inactive
Cc1ccccc1CCNC(=O)C1CCC(=O)N(Cc2ccc(Cl)cc2)C1 (stereo not drawn)	inactive
COc1ccc(OC)c(S(=O)(=O)NCCC(C)C)c1	inactive
CSc1ccccc1NC(=O)c1cnc2sc(C)cn2c1=O	inactive
C=CCOc1cccc(C2C(C(=O)c3ccc(C)o3)=C(O)C(=O)N2c2nnc(C)s2)c1 (stereo not drawn)	11 (active)
CCCn1c(C)cc(/C=C(\C#N)C(=O)OCC(=O)N(C)c2c(N)n(Cc3ccccc3)c(=O)[nH]c2=O)c1C	inactive
O=C(O)CCCCCCCCCC[n+]1ccccc1	inactive
COc1ccc(CCNCc2c(-c3ccccc3)n(C)c3ccccc23)cc1	7 (active)
COc1ccc(CCNC(=O)c2ccccc2OCc2ccccc2)cc1	inactive
O=C(Nc1cccc(Br)c1)c1ccc2snnc2c1	inactive
c1ccc2c(NC3C4CC5CC(C4)CC3C5)nc(N3CCOCC3)nc2c1 (stereo not drawn)	inactive
CC(=O)c1ccc(NC(=O)C2CCCN2S(=O)(=O)c2cccs2)cc1 (stereo not drawn)	inactive
O=C(CCCN1C(=O)/C(=C\c2ccccc2)SC1=S)Nc1ccccc1O	inactive

Compound	B-score
O=C(NCc1ccccc1Cl)C1CCN(S(=O)(=O)c2cccc3nonc23)CC1	inactive
Cc1cc(N2C(=O)C(O)=C(C(=O)c3ccc(C)o3)C2c2ccc(OCc3ccccc3)cc2)no1 (stereo not drawn)	inactive
CCCN1Cc2cccc(C(=O)NCc3ccccc3)c2C1=O	8 (active)
CCCN(CC1COc2ccccc2O1)C(=S)Nc1ccc(C)cc1 (stereo not drawn)	inactive
Cn1nc(-c2ccc(Cl)cc2)c2cc(C(=O)NCc3ccco3)sc21	6 (active)
O=C(N/N=C/C=C/c1ccccc1)C1CC1(c1ccccc1)c1ccccc1 (stereo not drawn)	inactive
O=c1ccc2cc(S(=O)(=O)Nc3ccccc3F)ccc2o1	inactive
N=c1c2c(-c3ccccc3)c(-c3ccccc3)n(Cc3ccccc3)c2ncn1CCCO	10 (active)
CCOc1ccc(NC(=O)CN(C)C(=O)c2c(C)noc2C)cc1OCC	inactive
COc1ccc(C2CC(=O)n3c(nc4ccccc43)S2)cc1OC (stereo not drawn)	inactive
COc1ccc(/C=C(\NC(=O)c2ccc(OCC(C)C)cc2)C(=O)OCc2ccco2)cc1	inactive
CC(C)(C)Oc1ncc(Br)c(OC(C)(C)C)n1	inactive
CC(=O)N1c2ccc(S(=O)(=O)N3CCCC(C(=O)Nc4cccc(Cl)c4)C3)cc2CC1C (stereo not drawn)	inactive
CCOc1cccc(=O)c2c(C)n(CC3CCCO3)c(C)c12 (stereo not drawn)	inactive
Cc1c(CN2CC[C@@H](N3CCN(c4ccccn4)CC3)[C@H](O)C2)[nH]c2ccc(F)cc12	inactive
COc1ccc(C(CNC(=O)c2cccc(S(=O)(=O)Nc3ccccc3Cl)c2)N2CCOCC2)cc1 (stereo not drawn)	inactive
CC(=N\NC(=O)c1cc(Br)ccc1O)/C(=N/O)C(=O)Nc1ccccc1	9 (active)
CCC(C)(C(=O)NC1CCCCC1)N(C)C(=O)c1ccc2c(c1)OCO2 (stereo not drawn)	inactive
COc1ccc(-c2nc3ccccc3c(=O)n2CCc2ccc(O)cc2)cc1	inactive
COc1ccc(C(=O)C2CCCN(Cc3ccc4nonc4c3)C2)c(C)c1 (stereo not drawn)	inactive
CCOC(=O)CC1C(=O)NCCN1c1nc2c(C)cccn2c(=O)c1/C=C1\SC(=S)N(C(C)CC)C1=O (stereo not drawn)	inactive
Cc1cc(C)c(S(=O)(=O)N2CCCC2CNC(=O)c2ccc3c(c2)OCO3)c(C)c1 (stereo not drawn)	inactive

Compound	B-score
CC1CCCN(S(=O)(=O)c2ccc(N(C(=O)c3cnccn3)C(C(=O)NC3CCCCC3)c3cccs3)cc2)C1 (stereo not drawn)	inactive
CCCCn1c(SCc2ncc(-c3ccccc3)o2)nc2cc(S(N)(=O)=O)ccc21	inactive
c1ccc2sc(NN=C3CCCC3)nc2c1	inactive
c1ccc(-c2ccc3c(c2)NC(C2Nc4cc(-c5ccccc5)ccc4O2)O3)cc1 (stereo not drawn)	inactive
CCOc1cc(C2C(C(=O)OC(C)C)=C(C)NC3=C2C(=O)CCC3)cc([N+](=O)[O-])c1O (stereo not drawn)	inactive
CC(=O)N1CCCc2cc(S(=O)(=O)N3CCCC(C(=O)NCc4ccc(Cl)cc4)C3)ccc21 (stereo not drawn)	inactive
Cc1cc(C=O)c(C)n1-c1ccc(NC2CCCCC2)c([N+](=O)[O-])c1	14 (active)
CC(=O)Nc1ccc(NC(=O)c2ccc3c(c2)C(=O)N(c2ccccc2C)C3=O)cc1	inactive
COC(=O)c1cccc(N(C(=O)CNC(=O)c2cccs2)C(C(=O)NCC2CCCO2)c2ccc(OC)c(OC)c2)c1 (stereo not drawn)	inactive
O=C1NC(=O)C(c2ccc(Cl)cc2)N1 (stereo not drawn)	inactive
N#Cc1cccc(CN2CCC(=O)N(CCO)CC2)c1	inactive
O=C(CN1C(=O)c2ccccc2C1=O)NCc1ccc(C(=O)O)cc1	inactive
S=C(NCc1ccc(Cl)cc1)NC1CCCCC1	inactive
O=C(CN1C(=O)NC2(CCCCCC2)C1=O)NC1CC1	inactive
Cc1cc(/C=C2/SC(=O)N(CC(=O)N3CCCC3)C2=O)ccc1N1CCOCC1	inactive
CCCC1CCC(=NNC(=S)NCCc2ccccc2)CC1 (stereo not drawn)	7 (active)
COc1cc(OC)cc(C(=O)NC(=S)N2CCN(c3ccc(C(F)(F)F)cc3[N+](=O)[O-])CC2)c1	inactive
CCOC(=O)C1(CCOc2ccccc2)CCN(Cc2ccc(C#CCCO)cc2)CC1	inactive
COCCN1C(=O)C(=O)/C(=C(/O)c2ccc(S(=O)(=O)N3CCOCC3)cc2)C1c1ccc(O)c(OC)c1 (stereo not drawn)	inactive
O=C(O)CCCn1c(=O)c2cccn2c2ccc(F)cc21	inactive
